# An excerpt weighted towards active compounds, which were near 2.2% of everything screened.
# M1 ag parental: nonselective activator or artifact in parental CHO-K1 cells; Fluo-8 calcium fluorescence; scaled to maximal ATP response, vehicle zero; activation, % at 3 µM; 360,000 compounds, 0.48% hits; AID 602248; in the data active = activation above about 15%;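 note: untransfected CHO-K1 host cells lacking M1 receptor as counterscreen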
# ANO1 block: inhibitors of mouse TMEM16A calcium-activated chloride channel | Q8BHY3 | HEK293 TMEM16A/YFP iodide influx fluorescence, ionomycin | normalized B-score (activity score, 25-100; higher = stronger inhibition) at 10 µM | 310,000 compounds, 1.2% hits | AID 588511;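 active = ratio plate-corrected score three or more library SD toward inhibition, starting fluorescence score within five deviations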;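 note: score derived from kinetic fluorescence span divided by baseline fluorescence per well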
# M1 PAM parental: M1 PAM counterscreen hit in parental CHO-K1 cells. ATP EC20, Fluo-8 calcium fluorescence; 0% at ATP EC20, 100% at ATP max. activation, % at 3 µM. 360,000 compounds, 0.02% hits. AID 602247;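 active = activation above the run cutoff, the mean activation of all test compounds plus 3 SD, cut at about 40% in these data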;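 note: peak over basal fluorescence ratio in a 140 s read after ATP addition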
# NTR1 ag: activates human neurotensin receptor 1; NTR1-U2OS beta-arrestin-GFP spot imaging, agonist mode; 330,000 compounds, 0.17% hits; P30989; activation, % at 20 µM;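 active = activation at or above 40% of the spot to cytoplasm intensity ratio, with at least 20 cells analyzed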;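 note: 0% = DMSO without peptide and 100% = 100 nM NTR1 peptide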
# TMEM16A act: mouse TMEM16A channel activation, primary screen | AID 623877 | HEK293 TMEM16A/YFP-H148Q/I152L, iodide quench fluorescence; stronger effect = lower value | Q8BHY3 | B-score at 10 µM | 340,000 compounds, 0.3% hits;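 active = fluorescence-ratio B-score plate-corrected deviation score at least 3 library SD below zero, with starting fluorescence score within 5 deviations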;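 note: channel opened by trigger with iodide after compound preincubation; score built on the fluorescence ratio of max minus min over baseline; more negative score means more quench and so TMEM16A activation or potentiation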
# CHO-K1 Ca antag: nonselective inhibitor or artifact in parental CHO-K1 cells; ATP-induced calcium, Fluo-8 fluorescence; AID 602250; 360,000 compounds, 0.6% hits; inhibition, % at 3 µM;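 active = inhibition above a per-plate cutoff, the plate's mean sample inhibition plus 3 SD, cut at about 24% in these data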;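 note: 0% = DMSO plus EC80 ATP and 100% = DMSO alone without ATP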
# * hit, by the source's call; i = inactive; . = no result shown.
SMILES,M1 ag parental,ANO1 block,M1 PAM parental,NTR1 ag,TMEM16A act,CHO-K1 Ca antag
N/C(=N/O)c1ccccc1N1CCC(Cc2ccccc2)CC1,0,25*,-14,8,i,15
O=S1(=O)CC(N2CCCC2)CN1Cc1cn(Cc2ccc(F)cc2)nn1 (stereo unspecified),1,.,16,.,.,-12
Cc1ccccc1NC(=O)CNC(=O)c1ccc(C(F)(F)F)cc1,0,i,-12,0,i,3
Cc1ccsc1-c1cc2nc(Nc3ccc(F)cc3)n(C)c(=O)c2s1,0,.,-4,.,.,17
Cc1ccc([N+](=O)[O-])cc1NC(=O)c1ccc(-c2ccccc2)cc1,0,i,-6,-2,i,24*
Cc1ccccc1-c1nc2ccc(Cl)cc2c(=O)n1O,0,i,3,-2,i,-13
CC(C)NC(=O)C1(C)CCN1C(=O)c1ccccc1Oc1ccccc1 (stereo unspecified),0,.,14,.,.,-3
Cc1cc(C)c2c(CN3CCOCC3)cc(=O)oc2c1,3,i,11,0,i,-1
Cc1ccc(CNc2ccc3c(c2)ncn3C(C)C)cc1,1,i,-6,1,-13*,4
O=C(CN1C(=O)NC2(CCCc3ccccc32)C1=O)c1ccc(F)c(F)c1 (stereo unspecified),1,.,13,1,i,-9
CCCCn1nc(C(=O)N(C)C2CCCCC2)c2ccccc2c1=O,0,.,-3,0,-30*,-5
CC1CCCN(S(=O)(=O)c2ccc(NC(=O)CN3CCN(C)CC3)cc2)C1 (stereo unspecified),0,i,-2,1,i,7
O=C(Nc1ncc([N+](=O)[O-])s1)c1cccc([N+](=O)[O-])c1,8,100*,-10,2,-4.6*,-3
CC(=O)Nc1ccc2cc3ccc(NC(C)=O)cc3nc2c1,1,i,6,.,-9.8*,-17
CCN(C(=O)CCc1nc(-c2ccc(OC)cc2)no1)c1cc(OC)ccc1OC,2,25*,-4,2,i,-5
Cc1cccc(/C=c2\s/c(=C\C(=O)C(C)(C)C)[nH]c2=O)c1,1,i,8,20,i,-15
CCN(CC)c1ccc(/C=C/C(=O)c2ccc(Br)cc2)cc1,111*,i,-4,.,i,73*
Cc1cc(C)n(CCNC(=O)[C@H]2O[C@@H](n3ccc(N)nc3=O)[C@H](O)[C@@H]2O)n1,2,.,25,.,.,-12
CCC(=O)c1ccc(O)cc1,5,i,11,1,-13*,-6
CC(=O)c1ccc(NC(=O)CN2c3cccc4cccc(c34)S2(=O)=O)cc1,1,.,20,0,-4.7*,-18
Cn1nc(C(C)(C)C)cc1N1C(=O)CCC1(C)C(=O)NC1CCCC1 (stereo unspecified),1,.,14,.,.,9
Cc1ccc(NC(=O)c2ccc(OCC3CCCO3)cc2)cc1Cl (stereo unspecified),4,.,13,.,.,-8
COc1cccc(CNC[C@H]2O[C@@H](n3ccc(N)nc3=O)[C@H](O)[C@@H]2O)c1OCc1ccc(F)cc1Cl,0,.,-4,.,.,-2
COC(=O)C(C#N)(CCC(=O)c1ccccc1)CCC(=O)c1ccccc1,0,.,13,.,.,3
O=C(NCC1CCCO1)C(C(=O)c1ccc(F)cc1)n1ccccc1=O (stereo unspecified),0,i,-7,-2,i,31*
CC1(C(=O)NS(=O)(=O)c2ccc(C#N)cc2)CCN1C(=O)Cc1ccc(Cl)cc1Cl (stereo unspecified),0,.,7,.,.,-14
CCC(=O)c1ccc(OCC(=O)OCC(=O)Nc2ccc(C)c(S(=O)(=O)N3CCCCC3)c2)cc1,16*,.,2,-2,i,-4
O=S(=O)(/N=S1\CC=CCN1S(=O)(=O)c1ccccc1)c1ccccc1 (stereo unspecified),35*,.,14,.,i,-5
Cc1ccc(C(=O)NCc2ccc3c(c2)OCO3)cc1Cl,0,i,-19,-1,i,24*
